Assay [1] can be described thus: qHTS assay to identify small molecule agonists of the RXR signaling pathway - cell viability counter screen (AID 1159529). Also: series mostly up to about 77 µM; nearly all actives have a fitted effect of over 50% in size. An outline of the steps: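 CellTiter-Glo luminescence gave viability in the wells also read for beta-lactamase. Cells (RXR-alpha-UAS-bla HEK 293T, 2% charcoal-stripped FBS medium) had 5 hr plating, then 16 hr compound exposure at 37 C; tetraoctyl ammonium bromide served as positive control.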

The nature of assay [2]: qHTS assay to identify small molecule antagonists of the retinoid acid receptor (RAR) signaling pathway - cell viability counter screen (AID 1159551). Also: nearly all actives have a fitted effect of over 35% in size. A digest of the protocol: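 ATP-based viability, C3RL4 cells, 6 h at 37 C with 1 uM final retinol co-added after compound; luminescence read 30 min post CellTiter-Glo, RT.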
Assay [3] in a line: qHTS assay to identify small molecule antagonists of the retinoic acid receptor (RAR) signaling pathway (AID 1159552; also: nearly all actives have a fitted effect of over 50% in size). A digest of the protocol: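 Luminescent RARE reporter read-out in C3RL4 cells: 6 hr co-treatment at 37 C of test compounds with retinol at 1 uM final. Cells plated overnight beforehand; luciferase reagent incubated 30 min at room temperature before reading.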

Assay [4] can be described thus: qHTS assay to identify small molecule agonists of the retinoic acid receptor (RAR) signaling pathway (AID 1159553). Also: potency is read from the fitted curve at half-maximal effect. A digest of the protocol:
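Quantitative high-throughput format: the Tox21 10K library was tested on C3RL4 RARE-luciferase cells for 6 hr at 37 C and 5% CO2, with luminescence measured after a 30 min room-temperature reagent step.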

Assay [5] in a line: qHTS assay to identify small molecule antagonists of the estrogen related receptor (ERR) signaling pathway from Tox21 library - cell viability counter screen (AID 1224834). Also: nearly all actives have a fitted effect of over 30% in size. An outline of the steps:
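Compounds in DMSO were pinned onto ERR cells that had been incubated for 6 h, and the plates were held at 37 C for 17.5 h. CellTiter-Fluor reagent was then added and fluorescence was measured after 30 min.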

In assay [6] the target is Luciferin 4-monooxygenase (Photinus pyralis) (UniProt P08659). Kind of assay: qHTS assay to identify small molecule inhibitors of firefly luciferase (AID 1224835). Also: nearly all actives have a fitted effect of over 25% in size. Also: potency is read from the fitted curve at half-maximal effect. A digest of the protocol: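 Biochemical qHTS: compounds run as interplate titrations against purified firefly enzyme, with D-luciferin and ATP each at its KM concentration. Light output recorded by CCD imaging.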

Assay [7] is described as follows: qHTS assay to identify small molecule antagonists of the constitutive androstane receptor (CAR) signaling pathway - cell viability counter screen (AID 1224837). Also: series mostly up to about 92 µM; nearly all actives have a fitted effect of over 45% in size. An outline of the steps:
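Cells are seeded, rested 4 hr at 37 C/5% CO2, dosed with compound (15-point series) and 50 nM CITCO, incubated a further 23 hr, and then CellTiter-Fluor reagent is added before fluorescence is read. The line is HepG2 with stable hCAR and CYP2B6-2.2kb.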

Assay [8] has as its target Nuclear receptor subfamily 1 group I member 3 (Homo sapiens) (UniProt Q14994). Kind of assay: qHTS assay to identify small molecule antagonists of the constitutive androstane receptor (CAR) signaling pathway (AID 1224838).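 Also: HepG2 cells stably expressing hCAR with CYP2B6 luciferase reporter stimulated by CITCO; nearly all actives have a fitted effect of over 40% in size.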 A digest of the protocol: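 Luminescence from a CYP2B6-2.2kb promoter reporter in hCAR-expressing HepG2 cells reflects CAR signaling. Cells received compounds at 15 concentrations and 50 nM CITCO (final), then incubated 24 h at 37 C/5% CO2.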

For assay [9] the target is unchanged. Kind of assay: qHTS assay to identify small molecule agonists of the constitutive androstane receptor (CAR) signaling pathway (AID 1224839). Also: nearly all actives have a fitted effect of over 15% in size. Also: potency is read from the fitted curve at half-maximal effect. A digest of the protocol: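 Luminescent ONE-Glo read-out after 24 hr, 37 C exposure of double-stable HepG2-CYP2B6-hCAR reporter cells to a 15-point compound series, in the presence of 0.75 uM PK11195 (final).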
A short description of assay [10]: qHTS assay to identify small molecule antagonists of the estrogen related receptor signaling pathway with the pleiotropic PPARgamma coactivator (PGC) from Tox21 10K library - cell viability counter screen (AID 1224840; active = well fitted cell-killing curve with a large enough effect in the repeat runs, not every such curve was filed as active; also: nearly all actives have a fitted effect of over 40% in size). A digest of the protocol:
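Cell viability is measured by CellTiter-Fluor fluorescence in PGC/ERR cells that receive compounds after a 6-hour attachment period and are then incubated 17.5 hours at 37 C.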

A short description of assay [11]: qHTS assay to identify small molecule antagonists of the estrogen related receptor signaling pathway with the pleiotropic PPARgamma coactivator (PGC) from Tox21 10K library (AID 1224841; call rule not given here; also: actives are mostly falling curves and most rising ones were filed inactive; nearly all actives have a fitted effect of over 50% in size; also: potency is read from the fitted curve at half-maximal effect). An outline of the steps:
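Cells stably carrying the PGC/ERR reporter, seeded at 2,000 per well, received pin-transferred compounds 6 h post-plating. Exposure lasted 18 h at 37 C. Signal: One-Glo luminescence.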

Assay [12] in a line: qHTS assay to identify small molecule agonists of the estrogen related receptor signaling pathway with the pleiotropic PPARgamma coactivator (PGC) from Tox21 10K library (AID 1224842). Also: nearly all actives have a fitted effect of over 15% in size. An outline of the steps: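 PGC/ERR reporter cell line, 2,000 cells per well, incubated 6 h at 37 C before 23 nL compound in DMSO was added. After 18 h at 37 C, One-Glo luminescence read following 30 min at room temperature.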

Assay [13] in a line: qHTS assay to identify small molecule agonists of the constitutive androstane receptor (CAR) signaling pathway - cell viability counter screen (AID 1224836). Also: series mostly up to about 92 µM; nearly all actives have a fitted effect of over 45% in size. An outline of the steps:
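Cell viability multiplexed with the CAR agonist screen: CellTiter-Fluor fluorescence after 23 hr at 37 C. HepG2-CYP2B6-hCAR cells got compounds at 15 concentrations with PK11195 at 0.75 uM final.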

Inconclusive results are not listed. Unmarked numbers belong to inactive results. Calls of active or inactive are those of the source. Unless noted, calls follow the shape of the dose curve; as a rule, active = well fitted curve in the direction sought with a large enough effect in the repeat runs; inconclusive = weak or mixed curves; inactive = no such curve, though single readings can be large; an effect the other way counts as inactive or inconclusive.

Nuclear receptor subfamily 1 group I member 3 (Homo sapiens), sequence (Q14994 whole entry, looked up): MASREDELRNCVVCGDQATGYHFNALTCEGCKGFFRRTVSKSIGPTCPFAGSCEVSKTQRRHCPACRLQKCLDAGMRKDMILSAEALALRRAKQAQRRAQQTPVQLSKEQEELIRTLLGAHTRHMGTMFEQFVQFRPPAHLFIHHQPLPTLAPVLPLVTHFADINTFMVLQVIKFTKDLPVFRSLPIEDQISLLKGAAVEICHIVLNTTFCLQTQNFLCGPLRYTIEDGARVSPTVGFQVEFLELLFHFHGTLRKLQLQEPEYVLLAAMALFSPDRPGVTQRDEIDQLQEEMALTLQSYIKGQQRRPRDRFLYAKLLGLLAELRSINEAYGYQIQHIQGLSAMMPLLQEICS
Luciferin 4-monooxygenase (Photinus pyralis), sequence (P08659 whole entry, looked up): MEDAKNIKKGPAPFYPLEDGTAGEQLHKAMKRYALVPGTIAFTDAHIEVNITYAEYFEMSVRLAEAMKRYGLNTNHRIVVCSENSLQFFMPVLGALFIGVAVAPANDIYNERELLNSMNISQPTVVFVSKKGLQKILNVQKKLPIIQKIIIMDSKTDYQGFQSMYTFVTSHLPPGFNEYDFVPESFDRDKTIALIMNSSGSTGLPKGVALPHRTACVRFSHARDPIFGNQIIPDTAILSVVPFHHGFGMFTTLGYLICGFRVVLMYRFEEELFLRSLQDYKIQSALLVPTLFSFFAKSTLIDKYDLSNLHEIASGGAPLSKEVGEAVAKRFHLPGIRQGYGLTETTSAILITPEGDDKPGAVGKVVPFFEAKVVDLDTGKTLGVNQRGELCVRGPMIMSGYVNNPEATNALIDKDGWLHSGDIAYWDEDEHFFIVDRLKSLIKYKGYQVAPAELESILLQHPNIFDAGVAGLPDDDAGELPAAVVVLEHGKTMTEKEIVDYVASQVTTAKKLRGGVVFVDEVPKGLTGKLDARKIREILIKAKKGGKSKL

Regarding `O=C(O)c1cccc(C(=O)O)n1`, the Potency entry in assay [1], in assay [3], in assay [4], in [5], in assay [6] and in [8] was “inactive” in each case. The Potency result in assay [9], in assay [11] and in [12] was “inactive” in each case. The outcome in assay [2], in [7] and in assay [10] was inactive.
As to `CCO[Si](C)(OCC)OCC`, the Potency entry in [1], in assay [3], in [4], in assay [5], in [6] and in assay [8] was “inactive” throughout. In addition, the Potency entry in assay [9], in [11] and in [12] was “inactive” in each case. Also, the compound was called inactive in assay [2], in assay [13], in assay [7] and in assay [10].
For `COc1ccc(COC=O)cc1`, the Potency result in assay [1], in assay [3], in [4], in [5], in assay [6] and in [8] was “inactive” in each case. In addition, the Potency result in [9], in assay [11] and in assay [12] was “inactive” in each case. The compound was called inactive in [2], in [13], in assay [7] and in [10].
On to `O=S(=O)(O)c1ccccc1O`, for which the Potency result in assay [1], in [3], in assay [4], in [5], in assay [6] and in assay [8] was “inactive” each time. In addition, the Potency result in [9] and in [11] was “inactive” throughout. The compound was classed as inactive in [2], in assay [13], in assay [7] and in [10].
As for `CC(C)(C)N(CCO)CCO`, the Potency result in [1], in assay [3], in assay [4], in [5], in [6] and in assay [8] was “inactive” throughout. Also, the Potency result in assay [9] was “inactive”. Moreover, the call in [13], in assay [7] and in assay [10] was inactive.
Consider `C#CC(C)(O)CC(C)C` (configuration not stated), for which the Potency result in [1], in assay [3], in [4], in assay [5], in assay [6] and in assay [8] was “inactive” throughout. Besides, the Potency result in [9], in [11] and in assay [12] was “inactive” each time. Besides, the call in [2], in [13], in assay [7] and in [10] was inactive.
In the case of `CCCCCCC(=O)OCC`, the Potency entry in [1], in assay [3], in [4], in assay [5], in assay [6] and in assay [8] was “inactive” each time. In addition, the Potency result in assay [9], in assay [11] and in assay [12] was “inactive” throughout. Also, the compound was called inactive in [13], in assay [7] and in assay [10].
Consider `c1ccc(SCCSc2ccccc2)cc1`, for which the Potency result in [1], in assay [3], in [5], in [8] and in assay [11] was “inactive” each time. For the same compound, the result in assay [2], in assay [13], in assay [7] and in assay [10] was inactive. Besides, the Potency is 6.06 µM (active) in assay [4], 7.9 µM (active) in assay [6] and 17.1 µM (active) in assay [9].
Regarding `CCCCCCOC(=O)CC(CC(=O)OCCCCCC)(OC(=O)CCC)C(=O)OCCCCCC`, the Potency result in [1], in [3], in assay [4], in [5], in assay [6] and in [8] was “inactive” in each case. Further, the Potency entry in assay [9], in [11] and in [12] was “inactive” each time. For the same compound, the outcome in [2], in [13], in assay [7] and in [10] was inactive.
In the case of `CC(C)COC(=O)C(C)C`, the Potency result in [1], in assay [3], in assay [4], in assay [5], in assay [6] and in assay [8] was “inactive” each time. Moreover, the Potency result in assay [9] and in assay [12] was “inactive” throughout. Also, the result in assay [2], in [13], in assay [7] and in [10] was inactive.
For the compound `Cc1onc(-c2ccccc2)c1-c1ccc(S(N)(=O)=O)cc1`, the Potency entry in [1], in assay [3], in assay [4], in assay [5], in assay [6] and in [8] was “inactive” throughout. Also, the Potency entry in assay [9] was “inactive”. Besides, the call in [2], in assay [7] and in [10] was inactive. Also, in assay [11], the Potency was 23.7 µM (active).
For `CCC(=O)/C=C/c1ccc(OC)cc1`, the Potency result in [1], in assay [3], in [5], in assay [8] and in [11] was “inactive” throughout. The compound was classed as inactive in assay [2], in assay [13], in [7] and in assay [10]. Moreover, the results for the Potency in [4], in [6] and in [9] were 61.1 µM (active), 35.6 µM (active) and 54.5 µM (active), respectively.
On to `COc1ccc2cc(C=O)ccc2c1`, for which the Potency entry in assay [1], in [3], in assay [4], in assay [5], in assay [8] and in [9] was “inactive” in each case. Further, the Potency entry in assay [11] and in assay [12] was “inactive” throughout. The compound was classed as inactive in [2], in assay [13], in assay [7] and in assay [10]. In assay [6], the Potency is 34.7 µM (active).
On to `CC(C)(C)C(=O)/C=C/c1ccc(Cl)cc1`, for which the Potency result in assay [1], in assay [3], in assay [4], in assay [5], in assay [8] and in assay [9] was “inactive” each time. In addition, the Potency result in [11] was “inactive”. In addition, the compound was called inactive in [2], in [13], in [7] and in assay [10]. Moreover, the Potency in assay [6] was 25.2 µM (active).
In the case of `CCCCCCOC(=O)c1ccccc1O`, the Potency result in [1], in assay [3], in [4], in assay [5], in assay [8] and in [9] was “inactive” throughout. Also, the Potency entry in [11] and in [12] was “inactive” each time. Also, the call in assay [2], in assay [13], in assay [7] and in assay [10] was inactive. In addition, the Potency in [6] is 17.8 µM (active).
In the case of `CC(C)(O)c1ccccc1`, the Potency entry in assay [1], in assay [3], in assay [4], in assay [5], in assay [6] and in assay [8] was “inactive” each time. In addition, the Potency entry in assay [9] and in assay [11] was “inactive” in each case. For the same compound, the outcome in assay [13], in assay [7] and in assay [10] was inactive.
As to `CC(C)(O)Cc1ccccc1`, the Potency entry in assay [1], in assay [3], in assay [4], in assay [5], in assay [6] and in assay [8] was “inactive” each time. Further, the Potency result in assay [9], in assay [11] and in assay [12] was “inactive” each time. The compound was called inactive in assay [7] and in [10].
For the compound `C=C(C)C(=O)OCCC(C)OC(=O)C(=C)C` (configuration not stated), the Potency entry in [1], in assay [3], in assay [4], in [5], in [6] and in [8] was “inactive” each time. The Potency entry in assay [9], in [11] and in [12] was “inactive” throughout. For the same compound, the call in assay [2], in assay [13], in assay [7] and in assay [10] was inactive.
Consider `COc1cc(CCC(C)=O)ccc1O`, for which the Potency entry in [1], in assay [3], in assay [4], in [5], in assay [6] and in assay [8] was “inactive” each time. In addition, the Potency entry in assay [9] and in [11] was “inactive” throughout. Besides, the result in [13], in [7] and in assay [10] was inactive.
On to `CCCCCCCCN(C)CCCCCCCC`, for which the Potency entry in [1], in assay [3], in assay [4], in assay [5], in assay [6] and in [8] was “inactive” in each case. In addition, the Potency entry in assay [9], in assay [11] and in assay [12] was “inactive” each time. Also, the compound was classed as inactive in assay [2], in assay [13], in assay [7] and in [10].

The values are drawn from PubChem BioAssay (Tox21).
